From PubChem BioAssay (Tox21)
Records with an inconclusive call do not appear. Activity calls are given as the source filed them. Calls follow the shape of the full dose curve.

Experiment: qHTS assay for small molecules that induce genotoxicity in human embryonic kidney cells expressing luciferase-tagged ATAD5 - cell viability (AID 651634); also: nearly all actives have a fitted effect of over 25% in size
Conditions: HEK293T ATAD5-luc cells viability, CellTiter-Fluor, 15.5 h; series mostly up to 83.3 µM; activity, negative = cytotoxicity: at the top concentration
From the text: National Center for Advancing Translational Sciences [NCATS]
NIH Chemical Genomics Center [NCGC]
U.S. Environmental Protection Agency [EPA]
National Institutes of Environmental Health Sciences [NIEHS]
National Toxicology Program [NTP]
U.S. Food and Drug Administration [FDA]
Enhanced Level of Genome Instability Gene 1 (ELG1; human ATAD5) protein levels increase in response to various types of DNA damage. Using a luciferase reporter-gene tagged with ElG1, a cell-based assay [developed by Kyungjae Myung, NHGRI, NIH] was used to measure the induction of ATAD5 in human embryonic kidney cells (HEK293T). So, increase in luciferase activity can be used to identify the compounds that cause genetic stress. In addition to genotoxicity, these cells were also used to test for cytotoxicity by measuring the protease activity within live cells.
Tox21 Assay Protocol Summary:
For cytotoxicity screening, 2,000 cells in 5 uL/well were dispensed into white, solid-bottom 1536-well plates using a Multidrop Combi (Thermo Scientific) dispenser. Following transfer of 23 nL compound or DMSO vehicle by a pin tool, the plates were incubated 15.5 hr at 37C and 5% CO2. 1 ul CellTiter-Fluor reagent (Promega, Madison, WI) was then added to each plate and following 30 min incubation at 37C, fluorescence intensity was quantified on a ViewLux CCD-based plate reader.
% is scaled to controls: 0 for no effect and ±100 for the full control effect; potency is read from the fitted curve at half-maximal effect.

SMILES | Potency | activity, negative = cytotoxicity
COC(=O)Nc1nc2ccc(C(=O)c3cccs3)cc2[nH]1 | 0.133 µM (active) | 
CC(CCc1ccc2c(c1)OCO2)NN (stereo not given) |  | -3.18% (inactive)
CC(=N\O)/C(C)=N/O |  | 16.4% (inactive)
CC1=CC(O)CC(C)(C)C1 (stereo not given) |  | 10.8% (inactive)
CC(=O)Oc1ccc(C(=C2CCCCC2)c2ccc(OC(C)=O)cc2)cc1 |  | 14.7% (inactive)
Cc1nc2ccccn2c(=O)c1CCN1CCC(C(=O)c2ccc(F)cc2)CC1 |  | 9.23% (inactive)
O=C(CCCCCCCCC#CI)Oc1ccccc1 |  | 6.67% (inactive)
OC(CCCN1CCCCC1)(c1ccccc1)c1ccccc1 |  | 8.88% (inactive)
C=CC(=C)CCCC(C)(C)OC(C)=O |  | 13.8% (inactive)
COc1cc2c(N3CCN(C(=O)Nc4ccc(OC(C)C)cc4)CC3)ncnc2cc1OCCCN1CCCCC1 | 29.8 µM (active) | 
CCC(C(=O)OCCN(CC)CC)c1ccccc1 (stereo not given) |  | 33% (inactive)
CC(C)C(=O)O |  | 8.37% (inactive)
CC1=CC(=O)CC(C)(C)C1(O)/C=C/C(C)=C\C(=O)O (stereo not given) |  | 2.76% (inactive)
CCCCCCCCCCCCCCCCBr |  | 14.6% [at 39.1 µM] (inactive)
CCC(C)=O |  | 10.8% (inactive)
CCCCCCCCCCOS(=O)(=O)O |  | -9.13% (inactive)
CCCCCC=CCC=CCCCCCCCC(=O)OCC |  | 5.58% (inactive)
CCCOCCOCCO |  | 14.1% (inactive)
O=C(O)c1snc(Cl)c1Cl |  | -6.43% (inactive)
COCCOC(=O)C1=C(C)NC(C)=C(C(=O)OC/C=C/c2ccccc2)C1c1cccc([N+](=O)[O-])c1 (stereo not given) |  | -15.9% (inactive)

SMILES | Potency | activity, negative = cytotoxicity
OCC1CC=CCC1 (stereo not given) |  | 3.73% (inactive)
N#C[C@@H]1C[C@@H]2C[C@@H]2N1C(=O)[C@@H](N)C12CC3CC(CC(O)(C3)C1)C2 |  | -4.45% (inactive)
C[N+](C)(C)CCOC(N)=O |  | 11.4% (inactive)
C=CC(C)(O)CCCC(C)CCCC(C)CCCC(C)C (stereo not given) |  | 10.4% (inactive)
O=C(Nc1ccccc1)Nc1ccccc1 |  | -3.84% [at 95.3 µM] (inactive)
CC(=O)Nc1ccc(N)cc1 |  | 7.83% [at 95.3 µM] (inactive)
O=C(CCC1CCN(Cc2ccccc2)CC1)c1ccc2c(c1)NCCCC2 |  | 5.91% (inactive)
COC(=O)CC(=O)C(C)(C)C |  | 17% (inactive)
Cc1cc(S(=O)(=O)O)ccc1N=Nc1c(O)ccc2ccccc12 | 48.6 µM (active) | 
O=Cc1c(Cl)cccc1Cl |  | 3.35% [at 95.3 µM] (inactive)
CN1C(=O)CC(C)(c2ccccc2)C1=O (stereo not given) |  | 10.4% (inactive)
Cc1oncc1C(=O)Nc1ccc(C(F)(F)F)cc1 | inactive | 
COc1ccccc1N=Nc1c(S(=O)(=O)O)cc2cc(S(=O)(=O)O)cc(NC(C)=O)c2c1O | 28.8 µM (active) | 
CCc1c2c(nc3ccc(OC(=O)N4CCC(N5CCCCC5)CC4)cc13)-c1cc3c(c(=O)n1C2)COC(=O)[C@]3(O)CC |  | 71.5% (inactive)
CC(C)CCCC(=O)O |  | 18% (inactive)
Cc1oc(C)c(C(=O)Nc2ccccc2)c1C |  | 6.73% (inactive)
Nc1ccc(S(=O)(=O)O)c(N)c1 |  | 16.9% (inactive)
O=c1[nH]c2ccc(S(=O)CCN3CCC(Cc4ccc(F)cc4)CC3)cc2o1 (stereo not given) |  | 11.5% (inactive)
CCC(=O)OC/C=C/c1ccccc1 |  | 13.3% (inactive)
O=C(N[C@@H](c1ccccc1)[C@@H]1CCCCN1)c1cccc(C(F)(F)F)c1Cl |  | -15% (inactive)
